Reference: PubChem BioAssay (NCI)
Compounds without any hit were thinned out: in the full panel of roughly 79,000, 15% have a hit. Unmarked numbers belong to inactive results. Activity calls are given as the source filed them. Rule as the data show it: active = growth inhibition above about 70%; inactive = the rest.

Test: NCI Yeast Anticancer Drug Screen. Data for the CLN2oe strain (AID 163);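 also: 0% = growth of vehicle-only control cultures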
Settings: S. cerevisiae CLN2oe strain, hits give high values
Protocol: Growth inhibition of yeast strains with defined genetic alterations is measured as a screen for potential anti-cancer activity. Selected strains with alterations in DNA damage repair or cell cycle control were exposed to compounds and growth inhibition was measured relative to vehicle treated controls. The strain used in this assay is CLN2oe

Row | Structure (SMILES) | growth inhibition (at 1.2 µM) [%] | growth inhibition (at 3.7 µM) [%] | growth inhibition (at 11.0 µM) | growth inhibition (at 33.0 µM) | growth inhibition (at 100.0 µM)
1 | CCS(=O)(=O)c1ccc(/C=C/C=N/NC(=S)NCC(C)C)cc1 | 2 | -2 | -3% | 1% | -7%
2 | CC[C@@]1(O)C(=O)OCc2c1cc1n(c2=O)Cc2cc3c(N)cccc3nc2-1 | 25 | 23 | 25% | 22% | 13%
3 | COc1ccc(Br)c(C(=O)Sc2nnnn2-c2cccc(Cl)c2)c1 | 6 | 3 | 3% | 5% | 94% (active)
4 | O=C(O)c1ccccc1-c1ccccc1C(=O)Nc1ccc2c(c1)Cc1ccccc1-2 | 7 | 10 | 20% | 64% | 98% (active)
5 | COc1ccc2nc3cccc([N+](=O)[O-])c3c(NCCN(CCO)CCO)c2c1 | -5 | -5 | 11% | 61% | 91% (active)
6 | CCC/C(Cl)=N\OC(=O)Nc1cccc(C(F)(F)F)c1 | 15 | 5 | 4% | 6% | 18%
7 | Cc1ccc(Cl)c2[nH]c(-c3ccccc3)cc(=O)c12 | 0 | -5 | -1% | -5% | 1%
8 | COC1=CC(=O)C2C(C1=O)C(c1ccc(Cl)cc1)[C@@H]2C (stereo not given in full) | 19 | 29 | 99% (active) | 99% (active) | 99% (active)
